Screens as filed in PubChem BioAssay.
SARS PLpro yeast-1 – qHTS of Yeast-based Assay for SARS-CoV PLP; S. cerevisiae expressing SARS-CoV PLpro, growth rescue; Potency, µM (titrated, usually from 32.9 µM), for inactives: top-dose activity, positive = growth rescue, most hits filed as activators; 330,000 compounds, 0.19% hits; AID 485353, 2010; calls by dose curve; also: potency is read from the fitted curve at half-maximal effect; 0% is about no effect; nearly all actives have a fitted effect of over 55% in size
Shiga inhibitor – A qHTS for Small Molecule Inhibitors of Shiga Toxin. Vero cells, Shiga toxin protein synthesis inhibition reporter. inhibition, % at 38.7 µM. 290,000 compounds, 9.2% hits; in the data active = inhibition mostly above about 28%, no sharp cut-off; inactive = mostly below about 43%; also: 0% is about no effect
AMA1-RON2 inh – qHTS for Inhibitors of AMA1-RON; Towards Development of Antimalarial Drug Lead: Primary Screen; Plasmodium falciparum AMA1 (3D7) - RON2 peptide interaction; AlphaScreen AMA1-biotinylated RON2 peptide binding; Potency, µM (doses to about 58.2 µM), inactives show top-dose activity change, negative = inhibition, most hits filed as inhibitors; 360,000 compounds, 0.2% hits;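 also: potency is read from the fitted curve at half-maximal effect; 0% = vehicle wells and -100% = peptide control; nearly all actives have a fitted effect of over 45% in size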
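AMA1 (3D7) with his tag at 25 nM final met compounds first, then biotinylated RON2 peptide at 25 nM; detection used donor plus acceptor beads, 10 µg/mL apiece, read by AlphaScreen after 30 min at room temperature.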
Pf growth 96h – Primary qHTS for delayed death inhibitors of the malarial parasite plastid, 96 hour incubation; P. falciparum luciferase reporter growth, 96 h; Potency, µM (top dose mostly 28.7 µM), inactives show at the highest dose activity change, negative = inhibition, most hits filed as inhibitors; 320,000 compounds, 6.9% hits; also: potency is read from the fitted curve at half-maximal effect; % is scaled to controls: 0 for no effect and ±100 for the full control effect
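96 h incubation, 37 C, 5% CO2, of luciferase-reporter P. falciparum-infected RBCs (2% hematocrit, 0.05% parasitemia final) with test compounds; endpoint luminescence.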
Pf growth 48h – Primary qHTS for delayed death inhibitors of the malarial parasite plastid, 48 hour incubation | P. falciparum luciferase growth in erythrocytes, 48 h | Potency, µM (highest dose often 28.7 µM), for inactives: at the top dose activity change, negative = inhibition, hits mostly inhibitors | 310,000 compounds, 5.9% hits; also: potency is read from the fitted curve at half-maximal effect; % is scaled to controls: 0 for no effect and ±100 for the full control effect
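A one-generation exposure of luciferase-tagged malaria parasites in RPMI 1640/Albumax erythrocyte culture, 37 C and 5% CO2. Inhibition is inferred from decreased luminescence after adding detection reagent.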
Cycloheximide cs – Cycloheximide Counterscreen for Small Molecule Inhibitors of Shiga Toxin; cell reporter, cycloheximide protein synthesis inhibition counterscreen; max response, %; 300,000 compounds, 12% hits; AID 2314, 2010; in the data active = max response mostly above about 13%, no sharp cut-off; inactive = mostly below about 14%; also: read at 38.3 µM for the half of the compounds with a filed dose; 0% is about no effect
SARS PLpro yeast-2 – qHTS of Yeast-based Assay for SARS-CoV PLP: Hit Validation; calls only; yeast expressing SARS-CoV PLpro, growth phenotype rescue; shares compounds with SARS PLpro yeast-1; 1,000 compounds, 19% hits; call rule not given here
* hit, by the source's call; i = inactive; ? = inconclusive; / = not tested or not shown; + = active, no number; [ ] = dose if it differs, or a comment. The list is not random: actives were taken first. Their share in the collection is about 19%. Unless noted, calls follow the shape of the dose curve; as a rule, active = well fitted curve in the direction sought with a large enough effect; inconclusive = small, poorly fitted or top-dose-only effect, or another doubt; inactive = no such curve, though single readings can be large; an effect the other way counts as inactive or inconclusive.

SMILES | SARS PLpro yeast-1 | Shiga inhibitor | AMA1-RON2 inh | Pf growth 96h | Pf growth 48h | Cycloheximide cs | SARS PLpro yeast-2
Cc1ccccc1C(=O)Nc1cccc(C(=O)N/N=C/c2cc(Cl)cc([N+](=O)[O-])c2O)c1 | 7.9µM* | -4 | ? | 21% | 60% | 0 | ?
CC(Sc1nnc(NCc2ccccc2)s1)C(=O)Nc1ccc2c(c1)C(=O)c1ccccc1C2=O (stereo not drawn) | ? | 64* | -17% | 2% | 40% | 63* | +
CC(/C=N/Nc1nc(C)cc(C)n1)=C\c1ccc(C(C)C)cc1 | 11µM* | 59* | 36% | ? | 10µM* | 35* | +
N=C1C(c2nc3ccccc3s2)=C(O)CN1CCCO | 5% | -12 | -8% | / | 20% | 14 | /
C[C@@]12C(=O)N(c3cccc(F)c3)C(=O)N1[C@H](c1ccc(F)cc1)[C@@H]1C(=O)N(C3CCCCC3)C(=O)[C@@H]12 | 4% | -6 | 4% | -16% | ? | -2 | /
O=C(CC1SC(N2CCCCC2)=NC1=O)Nc1cccc(C(=O)Nc2ncccc2O)c1 (stereo not drawn) | ? | / | 61% | ? | -5% | / | i
COc1cccc(NC(=O)Cn2cnc3c(oc4nc5c(cc43)CCCC5)c2=O)c1 | ? | -7 | -3% | ? | 3% | 19 | ?
O=C(/C=C/c1ccco1)Oc1cc(Br)cc(/C=N/NC(=O)c2ccccc2O)c1 | / | 22 | 10% | 30% | 1.9µM* | 39* | i
O=C(N/N=C/c1sc2ccccc2c1O)c1cccc2ccccc12 | 2.8µM* | 40 | 27% | -120% | ? | 25* | i
O=C1c2ccccc2NC(c2ccc(-c3cccc([N+](=O)[O-])c3)o2)N1O (stereo not drawn) | 10µM* | -3 | 46% | ? | ? | 1 | +
CCCCCC(C)NC(=O)c1ccoc1C (stereo not drawn) | / | 16 | 12% | -14% | 20% | 8 | i
Cc1ccc(S(=O)(=O)Nc2ccc3c(c2)ncn3C(C)(C)C)cc1 | 1% | -13 | -3% | -4% | -21% | -1 | /
COc1cccc(NC(=S)Nc2ccc(F)cc2)c1 | 1% | 35 | 46% | -3% | 25% | 2 | /
CC(=O)N1c2ccccc2C(C)(C)C2CCC(C)CC21 (stereo not drawn) | -1% | -10 | 33% | 9% | ? | 7 | /
COC(=O)Cn1c(=NC(=O)c2sc3ccccc3c2Cl)sc2cc(S(N)(=O)=O)ccc21 | 6% | -2 | 3% | 37% | 2% | -1 | /
CC(C)[C@H](NC(=O)C1CCC(CNC(=O)[C@@H]2CCCN2C(=O)OC(C)(C)C)CC1)C(=O)O (stereo partly drawn) | 1% | -12 | 0% | -12% | -9% | -3 | /
Oc1ccc(/C=N/Nc2ncc(Br)cn2)c(O)c1 | ? | 115* | 27%[11.6 µM] | ? | ? | 76* | i
COc1ccc(N(CC(=O)Nc2cc(Cl)ccc2OC)S(=O)(=O)c2c(C)noc2C)cc1 | ? | -17 | -3% | 9.3µM* | 10µM* | 1 | +
O=C(COC(=O)c1cnc(Cl)c(Cl)c1)Nc1ccc(S(=O)(=O)N2CCCC2)cc1 | ? | 14 | -11% | -28% | -2% | -2 | i
Cc1cccc(-n2c(C)cc(/C=C3\NC(=O)NC3=O)c2C)c1 | 0% | 27 | -24% | -9% | 12% | 8 | /
CSc1ccccc1C(=O)NCCCn1ccnc1 | -2% | -11 | -4% | 0% | 17% | -1 | /
Cc1nn(C)cc1/C=N/NC(=S)Nc1ccc(Cl)cc1Cl | ? | + | 2% | -24% | 35% | 12* | +
COc1ccc(S(=O)(=O)N2CCN(C(=O)c3cc(-c4ccc(C)cc4)n[nH]3)CC2)cc1 | 0% | 7 | 23% | 0% | ? | -4 | /
CCC/C(O)=C1\C(=O)CCCC1=NCCc1c(C)[nH]c2ccc(OC)cc12 | 2% | 4 | 0% | -21% | -3% | -7 | /
C[C@]12CC[C@@H]3c4ccc(O)cc4CC[C@H]3[C@@H]1C[C@@H](O)[C@@H]2O[C@@H]1O[C@H](C(=O)O)[C@@H](O)[C@H](O)[C@H]1O | ? | 35 | 8% | 2% | -11% | 4 | i
